Compounds with a hit are over-represented: about 12% of the library has one in this group of screens.
USP30 block = human USP30 deubiquitinase inhibition; AID 1645860; 47,000 tested, 5.3% active; inhibition, % at 25 µM; Q70CQ3; purified USP30, Ub-rhodamine cleavage fluorescence
Target sequence (Q70CQ3 whole entry, looked up): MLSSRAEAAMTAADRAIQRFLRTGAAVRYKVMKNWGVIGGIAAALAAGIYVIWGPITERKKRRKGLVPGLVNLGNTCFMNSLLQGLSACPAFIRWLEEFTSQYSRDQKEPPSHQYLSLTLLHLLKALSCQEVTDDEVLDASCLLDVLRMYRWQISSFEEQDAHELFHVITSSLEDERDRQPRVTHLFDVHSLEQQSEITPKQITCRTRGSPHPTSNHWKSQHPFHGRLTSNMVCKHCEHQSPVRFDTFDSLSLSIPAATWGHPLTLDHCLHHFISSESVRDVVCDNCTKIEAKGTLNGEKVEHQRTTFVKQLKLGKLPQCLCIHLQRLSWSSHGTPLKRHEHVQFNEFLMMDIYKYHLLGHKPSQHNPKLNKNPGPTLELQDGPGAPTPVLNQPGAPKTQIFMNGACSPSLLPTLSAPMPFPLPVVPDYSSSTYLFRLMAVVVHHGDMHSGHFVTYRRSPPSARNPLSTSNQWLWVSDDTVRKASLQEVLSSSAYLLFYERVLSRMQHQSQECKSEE
USP17 inh = human USP17-like deubiquitinase inhibition. inhibition, % at 50 µM. AID 1645855. purified USP17, Ub-rhodamine cleavage fluorescence, 3 h. 47,000 tested, 6.5% active
USP8 block = blocks human USP8 ubiquitin-rhodamine cleavage | P40818 | AID 1645853 | 47,000 tested, 4.2% active | purified USP8, Ub-rhodamine cleavage fluorescence, 30 min | inhibition, % at 20 µM
An asterisk follows results filed as active; i = inactive; . = no result given. Rule as the data show it: active = inhibition above about 30%; inactive = the rest.

SMILES	USP30 block	USP17 inh	USP8 block
Cc1ccc(Nc2nccc(C3CCCN(C(=O)c4ccc(=O)n(C)c4)C3)n2)nc1 (configuration not stated)	1	-2	-3
Cc1nc(N2CCN(C)CC2)ncc1-c1cc(=O)[nH]c(N2CCc3ccccc32)n1	10	5	11
CC(C(N)C(=O)NC(C(=O)O)C1OC(n2ccc(=O)[nH]c2=O)C(O)C1O)C(O)c1ccc(O)cn1 (configuration not stated) (tested in a mixture with another compound)	i	-156	-312
Cc1cnc(C(=O)N2CCC[C@@H]3NC(=O)c4ccccc4OCC/C=C/C[C@@H]32)cn1	-15	0	8
CC(C)c1ccc(C(C)NC(=O)c2cccc(N(C)C)c2)cc1 (configuration not stated)	-5	39*	2
COc1cccc(CC(NC(C)=O)C(=O)NC2CCN(c3nc(OC)nc(OC)n3)CC2)c1 (configuration not stated)	-32	-11	-13
Cc1cccc(C(=O)Nc2c(C)nn(Cc3cccc4ccccc34)c2C)c1	19	24	13
O=C(N[C@@H]1C[C@H]2Oc3ccccc3N[C@H]2[C@@H]1O)c1ccc(F)cc1	13	7	4
COc1ccc(-n2cc(C(=O)NCc3ccc4c(c3)OCO4)c3ccccc3c2=O)cc1	54*	0	7
COc1ccc(C)cc1NC(=O)COc1ncnc2ccccc12	9	0	0
O=C(Nc1cccc(F)c1)N1CCN(c2cc(-c3ccncc3)[nH]n2)CC1	2	-11	-24
N#Cc1ccccc1Cn1c(=O)n(CCC(=O)NCc2ccc3c(c2)OCO3)c(=O)c2ccccc21	25	20	11
O=C1CCSc2c1cccc2C(=O)Nc1cccc(C(F)(F)F)c1	7	5	14
Cc1ccc(CN2CCCn3nc(C(=O)NCc4cccs4)cc3C2=O)cc1	-21	-2	-26
COc1ccc2c(c1)CCCC21NC(=O)N(Cc2ccccc2C)C1=O (configuration not stated)	6	-1	3
Cc1cccc(CN2C(=O)c3ccccc3Sc3ccc(C(=O)N4CCC5(CC4)OCCO5)cc32)c1	0	7	11
CCCOC(=O)c1ccc(NC(=O)c2cccc(S(=O)(=O)N(C)c3ccc(OC)cc3)c2)cc1	-22	-2	0
CCOc1ccc(Oc2ccc(NC(=O)COc3ccc(C(=O)c4ccccc4)cc3)cc2)cc1	16	7	-20
Cc1sc(NC(=O)Cn2nnc3ccccc32)nc1-c1ccc2c(c1)CCN2C(=O)C1CCCCC1	30	31*	8
CCc1cccc(NC(=O)N2CCC(CC(=O)N3CCCCC3)CC2)c1	12	-10	0
CCn1ccc2c(cc(C(=O)Nc3cccc(C)c3C)n2C)c1=O	-6	-16	-8
CSc1ccccc1NC(=O)c1ccc(-n2cccn2)nn1	41*	62*	5
Cc1ccc(CCNC(=O)CSc2nnc(-c3ccncc3)o2)cc1	26	12	17
COc1cccc(CNC(=O)c2ccccc2NC(=O)c2ccc(F)cc2)c1	41*	7	1
Cc1cc(C(=O)N2CCC3(CC2)COc2ccccc2S(=O)(=O)N(CC2CC2)C3)no1	4	9	16
SMILES	USP30 block	USP17 inh	USP8 block
O=C1CC(c2ccccc2)n2nc(NC(=O)c3cccc(F)c3)nc2N1 (configuration not stated)	-6	0	2
CC(C)(C)OC(=O)N1CCN(c2nccn3nc(-c4ccccc4)cc23)CC1	-44	-9	-1
COC(=O)c1ccc(NC(=O)CSc2nc3ncc(Cl)cc3[nH]2)cc1	-29	17	0
O=C(c1noc2ccc(S(=O)(=O)Nc3ccccc3F)cc12)N1CCCCC1	4	-1	-23
O=S(=O)(c1ccccc1)c1cnc2ccc(F)cc2c1N1CCCCCC1	9	9	14
Cc1cc(Br)c(C(C)C)c(Br)c1OC(=O)c1ccco1	-11	4	7
CC(=O)c1sc(NC(=O)/C=C/c2ccccc2)nc1-c1ccccc1	0	74*	12
Cn1c(=O)c2c(SCC(=O)N3CCCC3)nc(-c3ccccc3)nc2n(C)c1=O	2	7	0
Cc1ccc2c(c1)N(C(=O)Cn1c(C)nc3c(c1=O)CCN(Cc1ccccc1)C3)CCO2	-16	0	-4
O=C(CCc1nc2ccccc2c(=O)[nH]1)Nc1ccc(Cl)cc1F	-23	22	15
COc1ccc(OC)c(NC(=O)COC(=O)C2CC(=O)N(c3cccc(C)c3C)C2)c1 (configuration not stated)	16	1	0
COc1ccccc1CNC(=O)CS(=O)(=O)Cc1nc(-c2ccccc2F)oc1C	16	58*	27
COc1ccc(OC)c(NC(=O)c2cc(F)ccc2-n2cnnn2)c1	24	2	6
CC(C)CNC(=O)C1CCc2nc(N3CCN(C(=O)C4CCC4)CC3)sc2C1 (configuration not stated)	-12	4	-12
COc1ccc2c(c1)c1nc(C)sc1n2CCN1CCOCC1	8	12	43*
COc1cc(-n2c(=O)c3ccccc3n(Cc3cccc(F)c3)c2=O)cc(OC)c1OC	35*	26	8
Cn1c(SCCOc2ccccc2)nnc1-c1ccc2c(c1)OCCCO2	7	3	3
Cc1cnnn1-c1ccc(C(=O)Nc2cccc(Cl)c2)cc1	54*	80*	0
CCOC(=O)C1C2C(=O)N(C)c3ccccc3C(=O)C12C (configuration not stated)	14	-2	-1
COc1cc2c(=O)n(CC3CCCO3)c(=O)n(CC(=O)c3ccc4c(c3)OCO4)c2cc1OC (configuration not stated)	-5	10	47*
COc1nccnc1NC1CCN(C(=O)c2ccc3cc[nH]c3c2)CC1	-17	-19	-4
COc1cccc(C(=O)Nc2ccc(C)c(N3CCCCC3=O)c2)c1OC	-4	0	16
CCOc1ccc(NC(=O)Cn2c(=O)n(CCCCCC(=O)NCc3ccc(F)cc3)c(=O)c3sccc32)cc1	49*	43*	69*
COc1ccccc1NC(=O)Cn1c(=O)n(-c2ccc(F)cc2)c2ncccc21	6	-8	0
Cc1cc2nc(C(C)NC(=O)c3cc(C4CC4)nn3C)cc(=O)n2[nH]1 (configuration not stated)	36*	7	0
SMILES	USP30 block	USP17 inh	USP8 block
O=C(CCCCn1c(=O)[nH]c2ccccc2c1=O)Nc1cccc(Cl)c1	20	80*	81*
Cc1cc(Nc2ccccc2)n2nc(-c3cccnc3)nc2n1	-9	1	10
Cc1ccc(C)c(NC(=O)c2ccc3c(c2)N(S(C)(=O)=O)CC3)c1	-4	-11	-5
CC(NC(=O)CCc1ccc2c(ccn2C)c1)c1ccccc1 (configuration not stated)	-121	-35	-28
CC(C(=O)NCCc1ccc(S(N)(=O)=O)cc1)n1sc2ccccc2c1=O (configuration not stated)	39*	0	1
O=C(NCCCN1CCOCC1)c1cc(OCc2ccccc2)nc2ccccc12	11	5	4
CN1[C@@H](CCC(=O)N2CCN(c3ccccn3)CC2)CNC(=O)[C@@H]2[C@H]1CCN2C1CCOCC1	44*	-33	69*
CCc1cc2c(NCc3ccc(F)cc3)ncnc2s1	27	32*	18
COc1ccc(NS(=O)(=O)c2cc(OC)ccc2NC(=O)c2cc3c(s2)CCC3)cc1	-17	31*	-1
